Source: PubChem BioAssay (NCATS)
“And” between values parts separate entries of the source, which are not always exact repeats. Equal entries are not always repeated. Results filed as inconclusive are left out. The source made the active and inactive calls. Unless noted, the call rests on the fitted dose curve; in most records, active means well fitted curve in the direction sought with a large enough effect; inconclusive means small, poorly fitted or top-dose-only effect, or another doubt; inactive means no such curve, though single readings can be large; an effect the other way counts as inactive or inconclusive.

Key:
[1] = biological target: Cytochrome P450 1A2 (Homo sapiens) (UniProt P05177); assay: p450-cyp1a2 (AID 410; calls by dose curve; further: potency means the concentration at half of the fitted maximal effect;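 on activity change, negative = inhibition: -100% = full effect of reference inhibitor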)
Procedure, shortened: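 20nM CYP1A2 with 100uM Luciferin-ME (at Km) in 100mM KPO4; compound preincubated 10 min, NADPH regeneration added, 60 min at room temperature. Luciferin quantified by luminescence after detection reagent; normalized to 57 uM furafylline.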

[2] = biological target: Glucocorticoid receptor (Homo sapiens) (UniProt P04150); assay: GR-GFP Redistribution (AID 450;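 active means compounds whose dose series gives a full or clear partial fitted curve of increased nuclear translocation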; further: potency means the concentration at half of the fitted maximal effect); conditions: U2OS GR-GFP nuclear translocation, laser cytometry, 2 h
[3] = biological target: Glucocorticoid receptor (Homo sapiens) (UniProt P04150); assay: GR-EFC Redistribution (AID 451; calls by dose curve; further: potency means the concentration at half of the fitted maximal effect); conditions: CHO-K1 GR-EFC translocation, beta-gal luminescence, 2 h
Procedure, shortened: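 CHO-K1 cells expressing nuclear EA and GR-ED fragments of b-gal; compounds titrated up to 46 uM final, 2 h at 37 C. GR nuclear translocation read as complemented b-gal luminescence after 1 h RT detection.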

[4] = biological target: Mitogen-activated protein kinase 10 (Mus musculus) (UniProt Q61831); assay: JNK3 AlphaScreen Assay (AID 530; active means well fitted curve in either direction with a large enough effect, not every such curve was filed as active;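 further: kinase came from lysate of stimulated human HepG2 cells; signal reports phosphorylation of biotinylated GST-cJun 1-79 at Ser73 with 10 µM ATP; on the % scale 0 is the no-effect control and ±100 the full control effect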)
Procedure, shortened: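 Pre-activated (IL-1β/TNFα) JNK3 in HepG2 lysates phosphorylates biotin-GST-cJun(1-79), 10 uM ATP; anti-phospho-cJun(Ser73) AlphaScreen read at room temperature, pH 7.6 Tris buffer. Compounds pre-incubated 15 min as titrations.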

[5] = biological target: 3',5'-cyclic-AMP phosphodiesterase 4B (Homo sapiens) (UniProt Q07343); assay: qHTS Assay for Inhibitors of PDE-IV (AID 607; active means well fitted activation curve with a large enough effect in the main read-out, with a control signal flat, not every such curve was filed as active; further: % of control where 0% means no effect)
Procedure, shortened: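 HEK293 ACTOne cells with CNG channel (1000/well), endogenous PDE4; membrane potential dye, compounds up to 22.9 uM final. Fluorescence Ex 535/Em 590; RO 20-1724 (100 uM final) as reference.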

[6] = qHTS Assay for Lipid Storage Modulators (AID 1519; calls by dose curve); conditions: Drosophila S3 cells, BODIPY lipid droplet/cell ratio, laser cytometry, cells loaded with oleic acid
Procedure, shortened: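 Cells seeded at 5,000 per well were treated with compounds over a concentration series and loaded with oleic acid (400 uM, as added). Lipid droplet fluorescence (488 nm excitation, 500-530 nm channel) was read by laser-scanning cytometry and normalized to 20 uM Triacsin C.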

[7] = biological target: Ubiquitin carboxyl-terminal hydrolase 1 (Homo sapiens) (UniProt O94782); assay: Inhibitors of USP1/UAF1: Pilot qHTS (AID 504865);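 further: rhodamine fluorescence freed from ubiquitin-rhodamine substrate followed over time; top concentration of the series differs between compounds; on the % scale 0 is the no-effect control and ±100 the full control effect; nearly all actives have a fitted effect of over 35% in size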
Procedure, shortened: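 In 50mM HEPES pH 7.8 containing 0.5mM EDTA, 1mM TCEP, 0.1 mg/ml BSA and 0.01% Tween-20, 1nM USP1/UAF1 is exposed to compound for 15 min, then Ub-Rho (150nM final) is added and fluorescence is read over time.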

[8] = biological target: DNA dC->dU-editing enzyme APOBEC-3G (Homo sapiens) (UniProt Q9HC16); assay: qHTS for inhibitors of Vif-A3G interactions: Validation (AID 588379); further: 0% is about no effect
Procedure, shortened: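 HeLa cells stably expressing Vif and A3G-eYFP, 700 cells/well, incubated overnight at 37 deg C, then exposed to compound overnight at 37 deg C. Inhibition of Vif-mediated degradation read as increased yellow fluorescence (Ex 488/Em 500-530) by laser-scanning cytometry.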

[9] = test system: Zika virus NS2B-NS3 protease; assay: Primary screen GU AMC qHTS for Zika virus inhibitors (AID 1347154);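 further: 0% = no-inhibitor control and -100% = no-enzyme control; nearly all actives have a fitted effect of over 70% in size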
Procedure, shortened: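 Unlinked Zika NS2B hydrophilic domain–NS3 protease complex at 25 nM in 10 mM Tris-HCl pH 8.0, 0.01% Tween 20, with an AMC peptide substrate. Fluorescence change (340/450 nm) over 15 min at room temperature, normalized to controls, fitted to 4-parameter Hill.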

[10] = Primary qHTS for small molecule stabilizers of the endoplasmic reticulum resident proteome: Secreted ER Calcium Modulated Protein (SERCaMP) assay (AID 1508630); further: on the % scale 0 is the no-effect control and ±100 the full control effect
Procedure, shortened: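 GLuc-SERCaMP-expressing SH-SY5Y cells, pretreated 16 h with compound, are challenged with thapsigargin to empty ER calcium stores; after 4 h, coelenterazine is added directly to the medium and luminescence is imaged.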

[11] = AP1 Signaling Pathway (AID 357; active means well fitted curve in either direction with a large enough effect, not every such curve was filed as active;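 further: ME-180 reporter cells stimulated with EGF at its EC50 level; on the % scale 0 is the no-effect control and ±100 the full control effect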); conditions: ME-180 AP-1-bla reporter, EGF-induced, beta-lactamase ratio, 5 h
Procedure, shortened: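 A ratiometric CCF4 readout (405 nm excitation; 460 and 530 nm emission) quantified AP-1-driven beta-lactamase in ME-180 cells after 5 h with compound and EC50 EGF; AC50 values were derived for activators and inhibitors.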

[12] = NFAT Signaling Pathway (AID 444; active means well fitted curve in either direction with a large enough effect, not every such curve was filed as active;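 further: carbachol stimulus at about its EC50 of 1 µM final; on the % scale 0 is the no-effect control and ±100 the full control effect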); conditions: Jurkat NFAT-bla M1, carbachol, beta-lactamase ratio, 5 h
Procedure, shortened: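 Jurkat cells with NFAT-driven β-lactamase reporter and co-expressed M1 receptor, stimulated with carbachol (final 1 uM, ~EC50), compound titration, 5 h at 37 °C. CCF4 loaded 1 h at RT; 460/530 nm ratio gave %activity and AC50.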

[13] = Stat Signaling Pathway (AID 446; active means well fitted curve in either direction with a large enough effect, not every such curve was filed as active); conditions: ME-180 SIE beta-lactamase reporter, IL-6 stimulated, 5 h
Procedure, shortened: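 ME-180 cells carrying a SIE-driven beta-lactamase reporter are stimulated with 40 pM IL-6 for 5 h at 37C in the presence of compound. The 460/530 nm FRET substrate ratio is read after 2.5 h at RT. Data are normalised to 300 pM IL-6 and to 125 nM JAK inhibitor controls.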

[14] = biological target: Guanine nucleotide-binding protein G(i) subunit alpha-1 (Homo sapiens) (UniProt P63096); assay: qHTS Assay for Inhibitors of RGS12 GoLoco Motif Activity (Green Fluorophore) (AID 879);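 further: 0% = labeled peptide with Gαi1 and full inhibition = labeled peptide alone without protein; negative values mean loss of peptide binding seen as reduced polarization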
Procedure, shortened: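 Fluorescence polarization assay: 50 nM Gαi1 with 10 nM FITC-labeled RGS12 GoLoco peptide in 10 mM Tris pH 7.5, 150 mM NaCl, 0.1 mM GDP, 0.05% NP40, 10 min at room temperature with compound.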

[15] = biological target: Cytochrome P450 3A4 (Homo sapiens) (UniProt P08684); assay: qHTS Assay for Activators of Cytochrome P450 3A4 (AID 885); further: nearly all actives have a fitted effect of over 65% in size
Procedure, shortened: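 Human CYP3A4 (20 nM) with Luciferin-PPXE at 25 uM (its KM) in 200 mM KPO4; 10 min compound preincubation, then NADPH regeneration and 60 min reaction at RT. Luciferin read by luminescence; normalized to 57 uM ketoconazole full inhibition.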

[16] = biological target: Pyruvate kinase PKM (Homo sapiens) (UniProt P14618); assay: qHTS Assay for Activators of Human Muscle Pyruvate Kinase (AID 954; active means well fitted curve in the direction sought with a large enough effect, not every such curve was filed as active;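 further: 0% = uninhibited enzyme and -100% = no enzyme or full thiadiazolimine inhibition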)
Procedure, shortened: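 Purified human PKM2 (0.1 nM) with 0.5 mM PEP (Km) and 0.1 mM ADP in 50 mM imidazole pH 7.2, KCl, MgCl2, 1 h at room temperature; ATP formed read by coupled luciferase luminescence. Normalized to no-enzyme/110 uM thiadiazolimine inhibition; 0.3 nM enzyme column for activation.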

[17] = biological target: alpha-glucosidase (Oryza sativa, rice) (UniProt Q653V4); assay: Counterscreen for Glucocerebrosidase Inhibitors: qHTS Assay for Rice alpha-Glucosidase at pH 5.0 (AID 997);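 further: 0% = full activity with enzyme and -100% = basal without enzyme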
Procedure, shortened: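 Rice alpha-glucosidase (4 nM final) with 400 uM 4-methylumbelliferyl-alpha-D-glucopyranoside in citrate buffer pH 5.0, 20 min at room temperature, stopped at pH 10; fluorescence 365/440 nm, compounds 0.7 nM–77 uM, AC50 from Hill fits.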

[18] = measured here: cell count channel max response
[19] = measured here: lipid channel max response

Ubiquitin carboxyl-terminal hydrolase 1 (Homo sapiens), sequence (O94782 whole entry, looked up): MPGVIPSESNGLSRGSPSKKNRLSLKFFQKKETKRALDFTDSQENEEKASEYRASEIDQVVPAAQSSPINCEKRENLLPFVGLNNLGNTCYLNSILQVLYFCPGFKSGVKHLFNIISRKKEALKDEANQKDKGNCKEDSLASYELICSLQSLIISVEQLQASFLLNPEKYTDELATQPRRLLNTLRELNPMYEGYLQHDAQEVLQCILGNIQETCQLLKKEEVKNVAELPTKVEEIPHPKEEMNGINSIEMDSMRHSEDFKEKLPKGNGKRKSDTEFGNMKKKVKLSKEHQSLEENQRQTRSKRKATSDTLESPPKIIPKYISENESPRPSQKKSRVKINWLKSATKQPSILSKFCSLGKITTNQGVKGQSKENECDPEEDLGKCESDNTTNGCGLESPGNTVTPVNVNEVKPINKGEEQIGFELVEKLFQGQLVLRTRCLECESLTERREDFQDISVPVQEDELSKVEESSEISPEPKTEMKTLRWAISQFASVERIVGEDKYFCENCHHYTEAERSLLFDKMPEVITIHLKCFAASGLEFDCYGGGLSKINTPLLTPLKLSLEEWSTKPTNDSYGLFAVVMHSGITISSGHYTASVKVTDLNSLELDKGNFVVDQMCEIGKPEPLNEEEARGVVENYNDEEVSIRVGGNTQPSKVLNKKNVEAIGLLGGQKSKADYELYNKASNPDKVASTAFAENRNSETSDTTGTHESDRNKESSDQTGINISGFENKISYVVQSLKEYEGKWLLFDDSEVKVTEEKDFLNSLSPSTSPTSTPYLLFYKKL
3',5'-cyclic-AMP phosphodiesterase 4B (Homo sapiens), sequence (Q07343 whole entry, looked up): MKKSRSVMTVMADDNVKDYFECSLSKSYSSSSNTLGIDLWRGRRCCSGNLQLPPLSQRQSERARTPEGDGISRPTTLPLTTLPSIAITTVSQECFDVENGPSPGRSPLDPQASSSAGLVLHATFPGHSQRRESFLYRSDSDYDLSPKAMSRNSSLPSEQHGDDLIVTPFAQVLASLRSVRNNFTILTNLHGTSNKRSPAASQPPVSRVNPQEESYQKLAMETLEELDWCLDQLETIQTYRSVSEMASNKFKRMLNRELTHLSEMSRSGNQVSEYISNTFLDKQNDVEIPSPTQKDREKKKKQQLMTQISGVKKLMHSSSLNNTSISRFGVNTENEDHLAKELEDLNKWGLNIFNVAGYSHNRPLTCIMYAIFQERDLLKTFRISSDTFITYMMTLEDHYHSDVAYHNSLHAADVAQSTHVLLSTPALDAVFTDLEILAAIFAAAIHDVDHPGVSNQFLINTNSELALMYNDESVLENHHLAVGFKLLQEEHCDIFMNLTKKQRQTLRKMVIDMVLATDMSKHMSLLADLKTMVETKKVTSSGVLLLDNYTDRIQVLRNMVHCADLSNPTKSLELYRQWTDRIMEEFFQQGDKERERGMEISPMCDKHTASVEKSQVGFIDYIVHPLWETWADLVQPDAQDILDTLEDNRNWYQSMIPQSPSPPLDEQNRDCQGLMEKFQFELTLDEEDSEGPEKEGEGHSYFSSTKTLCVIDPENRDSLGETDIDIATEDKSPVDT
Cytochrome P450 1A2 (Homo sapiens), sequence (P05177 whole entry, looked up): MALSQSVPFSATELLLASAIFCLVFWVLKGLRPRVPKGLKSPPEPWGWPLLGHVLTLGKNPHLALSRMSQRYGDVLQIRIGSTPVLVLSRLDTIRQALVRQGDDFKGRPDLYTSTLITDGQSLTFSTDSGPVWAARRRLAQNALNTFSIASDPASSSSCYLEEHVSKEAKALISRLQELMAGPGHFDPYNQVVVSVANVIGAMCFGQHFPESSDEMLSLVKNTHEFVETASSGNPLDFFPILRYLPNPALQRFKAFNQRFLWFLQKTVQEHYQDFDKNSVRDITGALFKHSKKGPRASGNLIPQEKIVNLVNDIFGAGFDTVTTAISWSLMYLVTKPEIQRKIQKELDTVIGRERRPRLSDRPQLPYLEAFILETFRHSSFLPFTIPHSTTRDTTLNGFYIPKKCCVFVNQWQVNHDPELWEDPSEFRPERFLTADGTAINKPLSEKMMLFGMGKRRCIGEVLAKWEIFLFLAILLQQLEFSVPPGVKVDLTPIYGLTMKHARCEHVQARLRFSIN
DNA dC->dU-editing enzyme APOBEC-3G (Homo sapiens), sequence (Q9HC16 whole entry, looked up): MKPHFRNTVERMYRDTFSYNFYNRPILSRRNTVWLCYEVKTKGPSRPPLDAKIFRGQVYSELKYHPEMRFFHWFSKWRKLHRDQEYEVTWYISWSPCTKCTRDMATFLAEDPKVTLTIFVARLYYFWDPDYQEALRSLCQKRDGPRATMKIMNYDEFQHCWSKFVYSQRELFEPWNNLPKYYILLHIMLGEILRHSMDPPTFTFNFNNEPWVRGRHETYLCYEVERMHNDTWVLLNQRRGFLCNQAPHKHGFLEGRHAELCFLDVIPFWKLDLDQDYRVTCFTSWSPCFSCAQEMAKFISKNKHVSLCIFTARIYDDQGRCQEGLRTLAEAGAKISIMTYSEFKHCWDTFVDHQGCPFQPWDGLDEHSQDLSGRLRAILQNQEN
Glucocorticoid receptor (Homo sapiens), sequence (P04150 whole entry, looked up, the tested form may be a part): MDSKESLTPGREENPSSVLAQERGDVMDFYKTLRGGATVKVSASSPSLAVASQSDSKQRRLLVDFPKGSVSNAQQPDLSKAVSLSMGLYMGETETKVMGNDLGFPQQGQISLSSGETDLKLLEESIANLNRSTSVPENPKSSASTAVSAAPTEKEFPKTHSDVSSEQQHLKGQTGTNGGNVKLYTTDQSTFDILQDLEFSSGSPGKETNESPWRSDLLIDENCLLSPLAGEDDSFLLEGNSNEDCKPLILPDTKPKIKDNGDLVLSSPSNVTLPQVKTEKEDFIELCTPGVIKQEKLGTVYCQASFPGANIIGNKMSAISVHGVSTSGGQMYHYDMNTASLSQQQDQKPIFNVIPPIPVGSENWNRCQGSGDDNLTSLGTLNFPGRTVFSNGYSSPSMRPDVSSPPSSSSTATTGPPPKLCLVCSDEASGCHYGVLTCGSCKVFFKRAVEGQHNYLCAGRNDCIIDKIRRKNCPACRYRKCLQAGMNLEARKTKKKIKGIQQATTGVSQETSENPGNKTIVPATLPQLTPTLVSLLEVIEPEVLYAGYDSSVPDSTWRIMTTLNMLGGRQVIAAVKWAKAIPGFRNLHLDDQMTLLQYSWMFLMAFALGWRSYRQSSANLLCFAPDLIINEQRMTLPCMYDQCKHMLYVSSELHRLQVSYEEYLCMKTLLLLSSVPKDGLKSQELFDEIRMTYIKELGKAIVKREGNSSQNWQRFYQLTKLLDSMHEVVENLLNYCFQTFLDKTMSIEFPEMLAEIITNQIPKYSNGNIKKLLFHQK
Pyruvate kinase PKM (Homo sapiens), sequence (P14618 whole entry, looked up): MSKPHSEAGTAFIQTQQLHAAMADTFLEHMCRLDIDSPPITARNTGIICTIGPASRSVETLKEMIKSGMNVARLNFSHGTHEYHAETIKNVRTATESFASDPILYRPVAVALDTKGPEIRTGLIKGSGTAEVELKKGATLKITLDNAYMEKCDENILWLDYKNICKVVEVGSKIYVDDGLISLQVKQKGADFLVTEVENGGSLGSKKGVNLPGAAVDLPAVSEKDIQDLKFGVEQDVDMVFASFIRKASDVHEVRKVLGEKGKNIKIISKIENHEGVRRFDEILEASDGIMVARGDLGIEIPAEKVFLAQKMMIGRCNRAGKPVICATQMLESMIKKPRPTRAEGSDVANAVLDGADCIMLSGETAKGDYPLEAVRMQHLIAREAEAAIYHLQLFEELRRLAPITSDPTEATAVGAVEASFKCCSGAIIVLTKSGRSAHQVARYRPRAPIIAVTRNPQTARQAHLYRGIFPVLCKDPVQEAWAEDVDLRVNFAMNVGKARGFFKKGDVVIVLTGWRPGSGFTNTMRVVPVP
Cytochrome P450 3A4 (Homo sapiens), sequence (P08684 whole entry, looked up): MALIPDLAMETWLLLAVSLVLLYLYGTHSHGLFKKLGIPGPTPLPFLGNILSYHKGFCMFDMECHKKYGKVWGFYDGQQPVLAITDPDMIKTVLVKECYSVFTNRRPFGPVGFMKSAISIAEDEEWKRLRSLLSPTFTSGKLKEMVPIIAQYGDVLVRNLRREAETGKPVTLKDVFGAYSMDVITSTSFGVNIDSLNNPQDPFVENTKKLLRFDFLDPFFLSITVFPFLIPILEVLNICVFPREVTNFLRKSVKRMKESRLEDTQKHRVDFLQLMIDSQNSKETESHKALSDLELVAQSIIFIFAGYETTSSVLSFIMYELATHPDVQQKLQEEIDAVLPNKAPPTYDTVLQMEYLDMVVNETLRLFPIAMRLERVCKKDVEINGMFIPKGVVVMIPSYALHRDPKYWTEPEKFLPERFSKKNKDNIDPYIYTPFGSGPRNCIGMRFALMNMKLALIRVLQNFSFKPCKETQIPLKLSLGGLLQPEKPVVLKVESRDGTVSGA
Guanine nucleotide-binding protein G(i) subunit alpha-1 (Homo sapiens), sequence (P63096 whole entry, looked up): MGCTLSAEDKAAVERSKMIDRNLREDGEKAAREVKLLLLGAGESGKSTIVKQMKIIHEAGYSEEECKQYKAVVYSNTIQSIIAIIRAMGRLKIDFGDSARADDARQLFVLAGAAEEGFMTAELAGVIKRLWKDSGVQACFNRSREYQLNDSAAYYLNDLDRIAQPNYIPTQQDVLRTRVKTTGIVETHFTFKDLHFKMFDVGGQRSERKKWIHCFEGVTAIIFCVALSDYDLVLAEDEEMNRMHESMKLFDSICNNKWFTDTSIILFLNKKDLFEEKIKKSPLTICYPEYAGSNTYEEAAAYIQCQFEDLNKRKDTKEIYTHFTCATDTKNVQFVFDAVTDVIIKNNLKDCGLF

N[C@@]1(C(=O)O)CN[C@H](C(=O)O)C1
-1.87%: max response [6, 19]
0.388%: max response [6, 18]
inactive: Potency [2] > 46 µM | Potency [3] > 46 µM | Potency [4] | Potency [5] | activity change, negative = inhibition ([6]; at 57.5 µM (top of the series)) -1.74% | Potency [7] | Potency [8] | Potency [9] | Potency [10]
active: Potency [1] 31.6 µM

COc1ccccc1NC(=O)Nc1nc(-c2cccnc2)nc2ccccc12
-30.6%: max response [6, 18]
active: Potency [1] 2.51 µM
inactive: activity change, negative = inhibition ([11]; at 38 µM (top of the series)) 12.1% | activity change, negative = inhibition ([12]; at 38 µM (top of the series)) 4.7% | activity, negative = inhibition ([13]; at 38 µM (top of the series)) 4.21% | Potency [2] > 46 µM | Potency [3] > 46 µM | Potency [4] | Potency [5] | outcome [14] | Potency [15] | outcome [16] | outcome [17] | activity change, negative = inhibition ([6]; at 57.5 µM (top of the series)) -0.716% | Potency [9] | Potency [10]
-29%: max response [6, 19]

COc1cc(N)c(Cl)cc1C(=O)OCCCN1CCCCC1
19.2%: max response [6, 18]
21.4%: max response [6, 19]
inactive: Potency [1] | Potency [2] > 46 µM | Potency [3] > 46 µM | Potency [4] | Potency [5] | Potency [15] | activity change, negative = inhibition ([6]; at 57.5 µM (top of the series)) 2.57% | Potency [7] | Potency [8] | Potency [9] | Potency [10]

COC(=O)[C@@H]1[C@@H]2C[C@H]3c4[nH]c5ccccc5c4CCN3C[C@@H]2CC[C@@H]1O
-5.31% and -9.47% and 16%: max response [6, 18]
inactive: activity change, negative = inhibition ([11]; at 7.69 µM (top of the series)) -0.0828% | activity change, negative = inhibition ([11]; at 17.2 µM (top of the series)) 0.544% and 5.73% and 0.793% | activity change, negative = inhibition ([12]; at 7.69 µM (top of the series)) -0.996% | activity change, negative = inhibition ([12]; at 17.2 µM (top of the series)) -15% and 0.703% and 5.17% | activity, negative = inhibition ([13]; at 7.69 µM (top of the series)) 0.353% | activity, negative = inhibition ([13]; at 17.2 µM (top of the series)) 5.5% and -1.53% and 0.108% | Potency [4] | Potency [5] | activity change, negative = inhibition ([6]; at 25.7 µM (top of the series)) 1.23% and -2.04% and -1.29% | Potency [7] | Potency [8] | Potency [9] | Potency [10]
-5.26% and -13% and 13.4%: max response [6, 19]

N[C@H](C(=O)O)c1ccc(C(=O)O)cc1
-4.05%: max response [6, 18]
inactive: Potency [1] | Potency [2] > 46 µM | Potency [3] > 46 µM | Potency [4] | activity change, negative = inhibition ([6]; at 57.5 µM (top of the series)) -2.07% | Potency [7] | Potency [8] | Potency [9] | Potency [10]
-7.12%: max response [6, 19]

N[C@@H]1CCN(O)C1=O
inactive: activity change, negative = inhibition ([11]; at 38 µM (top of the series)) 18.2% | activity change, negative = inhibition ([12]; at 38 µM (top of the series)) 0.992% | activity, negative = inhibition ([13]; at 38 µM (top of the series)) 21.4% | Potency [2] > 46 µM | Potency [3] > 46 µM | Potency [4] | Potency [5] | outcome [14] | outcome [16] | outcome [17] | activity change, negative = inhibition ([6]; at 57.5 µM (top of the series)) 4.58% | Potency [7] | Potency [8] | Potency [9] | Potency [10]
18.8%: max response [6, 18]
25.6%: max response [6, 19]
